91 compounds from PubChem BioAssay AID1508602 (The Scripps Research Institute Molecular Screening Center, 2020) can be followed below.

Each structure is given as a SMILES string. Screen size: about 650,000 compounds; about 6,800 (1%) were called active. Only a selection was taken, and actives are over-represented in it overall. A number with no mark means an inactive call. Cut-off read from the data, not from the text of the source: active = activation above about 4.9%; inactive = the rest.

G-protein coupled receptor 151 (Homo sapiens), sequence (Q8TDV0 whole entry, looked up): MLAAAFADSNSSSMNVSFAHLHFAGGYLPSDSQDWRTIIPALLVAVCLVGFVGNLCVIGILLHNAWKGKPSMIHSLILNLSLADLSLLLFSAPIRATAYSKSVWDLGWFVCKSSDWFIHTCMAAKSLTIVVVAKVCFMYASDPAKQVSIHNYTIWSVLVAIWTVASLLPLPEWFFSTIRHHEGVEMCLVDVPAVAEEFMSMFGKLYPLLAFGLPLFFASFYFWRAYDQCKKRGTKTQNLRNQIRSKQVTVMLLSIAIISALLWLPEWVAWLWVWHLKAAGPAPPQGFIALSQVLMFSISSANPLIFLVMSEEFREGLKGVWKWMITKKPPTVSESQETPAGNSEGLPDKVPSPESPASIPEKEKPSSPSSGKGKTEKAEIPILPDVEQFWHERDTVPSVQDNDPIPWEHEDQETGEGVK

This experiment addresses G-protein coupled receptor 151 (Homo sapiens) (UniProt Q8TDV0). The experiment can be described thus: activates the human receptor GPR151, primary screen, cell-based, PathHunter beta-arrestin, luminescence (AID 1508602).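 Note: 0% = median of compound wells and 100% = cells with positive control.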 The note with it: PathHunter beta-arrestin GPR151 cells, at 11.2 µM, active compounds read high.
Regarding `CCCC(C)NS(=O)(=O)c1ccc(OCC(=O)OC)cc1` (stereo unspecified), the activation is 0.348%.
As to `COc1ccc(C2=NN(C(=O)c3cc(OC)c(OC)c(OC)c3)C(c3ccc(Cl)cc3)C2)cc1OC` (stereo unspecified), the activation is 7.04% (active).
Take `COc1ccc(C2/C(=C(\O)c3ccc(Br)cc3)C(=O)C(=O)N2c2nccs2)cc1OC` (stereo unspecified): the activation is -0.318%.
Turning to `CC(=O)Nc1ccc(NC(=O)c2ccc3nc(Br)sc3c2)cc1`, the activation was 6.16% (active).
As to `CCc1cc2c(=O)c(-c3ccc4c(c3)OCCCO4)coc2cc1OC`, the activation was -0.907%.
For the compound `COc1ccccc1Nc1nc(-c2ccc(Br)cc2)cs1`, the activation is -0.402%.
Regarding `CC1CCN(CCCNc2nc(=S)[nH]c3ccccc23)CC1`, the activation was -3.01%.
In the case of `O=C(Nc1ccccc1)NC1(C(=O)Nc2ccc(F)cc2F)CCCCC1` it was 0.408%; in that of `COCCn1cc(C(=O)N2CCCCCC2)c2c3ccccc3n(C)c2c1=O`, 0.412%.
Regarding `CCNC(=O)n1cc(-c2ccnc3ccccc23)c(-c2ccncc2)n1`, the activation was -0.919%.
For the compound `CCOC(=O)c1[nH]c2ccc(OC)cc2c1NC(=S)N1CCN(c2ncccn2)CC1`, the activation is 2.39%.
In the case of `CC(=O)Nc1nc2c(s1)-c1cccc3cccc-2c13` it was -0.686%; in that of `c1ccc2sc(-c3cnc4ccc(NC5CCOCC5)nn34)cc2c1`, 5.94% (active).
In the case of `O=C(NCCN1CCOCC1)c1cncc(-c2ccccc2)c1`, the activation was -0.0692%.
Regarding `Cc1c(C)n2c(SCC(=O)Nc3ccc4c(c3)OCO4)nnc2[nH]c1=O`, the activation is 1.02%.
Consider `CCN(CC)S(=O)(=O)c1ccc(N2CCCC2)c(C(=O)O)c1`, for which the activation was 1.07%.
In the case of `Cc1ccc(-c2nnc(N3CCOCC3)c3ccccc23)cc1S(=O)(=O)N1CCN(C)CC1` it was 5.54% (active); in that of `CCOC(=O)Nc1c(C(=O)OC)[nH]c2ccc(C)cc12`, -1.5%.
As for `O=C(CCn1cnc2c(cnn2-c2ccc(F)cc2)c1=O)NCCC1=CCCCC1`, the activation was 7.05% (active).
`C=CCSc1nc2c(c(=O)n1CC1CCCC1)C1(CCCC1)Cc1ccccc1-2`: the activation was 0.419%.
As to `O=S(=O)(c1ccc(F)cc1)N1CCN(CCCc2ccccc2)CC1`, the activation was 5.43% (active).
As for `COc1ccc([N+](=O)[O-])cc1/C=C1\C(=O)NC(=O)N(c2ccc(Br)cc2)C1=O`, the figure is 2.28%; as for `NC(=O)c1ccc(Nc2nccn3c(-c4cccc(F)c4)cnc23)cc1`, -0.391%.
Consider `Brc1cccc(-c2cnc3ccc(NC4CCOCC4)nn23)c1`, for which the activation is -0.245%.
For `Cc1[nH][nH]c(=O)c1C(c1ccc(-c2ccc(F)cc2[N+](=O)[O-])o1)c1c(C)[nH][nH]c1=O`, the activation is 6.05% (active).
With `CC(=O)Nc1cccc(-c2csc(C)n2)c1`, the activation was -0.0322%.
Consider `COc1ccc(OC)c(C2=NOC(C(=O)Nc3cccc(O)c3)C2)c1` (stereo unspecified), for which the activation is 1.6%.
As to `COc1cccc(/C=C(/C#N)C(=O)Nc2ccc(F)cc2)c1O`, the activation is 0.228%.
In the case of `COc1nc(Nc2ccccc2)nc(-c2c(C)noc2C)n1` it was 5.15% (active); in that of `Cc1cc(C)nc(SCC(=O)N/N=C/c2ccc(Cl)cc2Cl)n1`, 0.39%.
In the case of `CN(C)S(=O)(=O)Nc1ccc(N2CCC(NCc3cc4ccccc4[nH]3)CC2)cc1` it was -0.741%.
In the case of `CCc1cc(C(=O)N2CCCCC2C)cs1` (stereo unspecified), the activation is 1.3%.
As to `FC(F)Oc1ccccc1C1C=C(c2ccc(Cl)cc2)Nc2nnnn21` (stereo unspecified), the activation is -0.0148%.
Take `CCc1nc2sc3c(c2c2nnc(SCC(=O)NCc4ccco4)n12)CCCC3`: the activation is -0.144%.
In the case of `O=C(NCc1ccc(Cl)cc1)C(=O)NC1CCCCCC1`, the activation was 1.92%.
For the compound `CCOC(=O)CNC(=O)/C(=C\c1ccc2c(c1)OCO2)NC(=O)c1ccccc1OC`, the activation is 2.88%.
As for `CCN(CC)C(=O)C1CCCN(c2nc(NCc3cccc(C(F)(F)F)c3)c3cc(OC)c(OC)cc3n2)C1` (stereo unspecified), the activation was -0.297%.
As for `COC(=O)C1(C)NC(c2ccc(C)cc2)C2C(=O)N(c3ccc(F)cc3)C(=O)C21` (stereo unspecified), the activation was -0.111%.
Consider `CC(C)(C)CN1CCC(Oc2cccc(C(=O)NCC3CC(=O)N(C4CC4)C3)c2)CC1` (stereo unspecified), for which the activation was -0.301%.
Turning to `Cc1ccc(C(=O)Nc2ccc(O)c(-c3nc4ccccc4o3)c2)cc1`, the activation is 1.96%.
Take `COc1cc(NC(=O)c2cccc(Br)c2)ccc1NC(=O)c1ccco1`: the activation was 0.388%.
As for `COc1ccccc1N(CC(=O)Nc1ccc(F)c(Cl)c1)S(=O)(=O)c1ccccc1`, the activation is 2.46%.
As for `Cc1nn(CC(=O)N(CC2CCCO2)C2CCS(=O)(=O)C2)c(C)c1[N+](=O)[O-]` (stereo unspecified), the figure is 0.461%; as for `COc1ccc(OCCCC(=O)Nc2ccccc2)cc1`, -0.655%.
As for `O=C(Nc1ccccc1)/C(=C\c1ccco1)NC(=O)c1cccc(Cl)c1`, the activation is 0.512%.
As for `Cc1cccn2c(=O)c3cc(C(=O)NC4CCCCC4)c(=N)n(C4CCCCC4)c3nc12`, the figure is 5.92% (active); as for `COc1ccc(NC(=O)c2nn3c(C(F)(F)F)cc(-c4ccccc4)nc3c2Br)c(OC)c1`, 2.64%; as for `COc1ccccc1CNC(=O)C1CCN(Cc2nc(-c3ccccc3C)oc2C)CC1`, -0.157%.
Regarding `CS(=O)(=O)N(CC(=O)Nc1ccc(F)cc1F)c1ccc(F)cc1`, the activation is 7.88% (active).
As for `CSc1nnc2n(/N=C/c3ccc(F)cc3)cnn12`, the activation was -3.69%.
As for `O=C(O)/C=C/c1ccccc1Cl`, the activation is 5.27% (active).
With `Cc1ccc(S(=O)(=O)NCc2nc3nc(C)cc(C)n3n2)cc1`, the activation is 10.6% (active).
As for `Cc1cc(NC(=O)CSc2nnc3c(n2)[nH]c2ccc(S(=O)(=O)N4CCOCC4)cc23)no1`, the figure is -0.982%; as for `COc1ccc(CCNc2ncnc3c2nc(Nc2cccc(N(C)C)c2)n3C(C)C)cc1`, -3.07%.
Consider `O=S(=O)(c1ccc2c(c1)CCCC2)N1CCOC(c2ccccc2)C1` (stereo unspecified), for which the activation is -1.43%.
In the case of `C=CCSC1=C(C#N)C(c2ccc(Cl)cc2Cl)CC(=O)N1` (stereo unspecified) it was 5.51% (active).
As for `O=C(Nc1cccc(N2CCC(NCC3COc4ccccc4O3)CC2)c1)c1cccnc1` (stereo unspecified), the figure is 0.419%.
As to `O=C1CSC(c2ccccc2Br)N1c1ccc(F)c(Cl)c1` (stereo unspecified), the activation is -1.29%.
For `Nc1cccc(-c2ncc(C(=O)NC3CC3)s2)c1`, the activation was -0.0842%.
On to `CCOC(=O)c1sc2nc(SCC(=O)NCc3ccccc3Cl)n(Cc3ccc(Cl)cc3)c(=O)c2c1C`, for which the activation is -0.0258%.
As for `COc1ccc(C(=O)Nc2c(C)n(C)n(-c3ccccc3)c2=O)c(OC)c1OC`, the activation is 0.96%.
Take `COCC1CCN(C(=O)c2cc(COc3ccc4ncccc4c3)on2)C1` (stereo unspecified): the activation is 2.98%.
Take `CC(=O)Cn1c(=O)c2c(nc3n2CCCN3c2ccc(Br)cc2)n(C)c1=O`: the activation is 5.99% (active).
As for `COc1ccc(C(=O)N2CCCN(c3nc4cc(C)c(C)cc4cc3C#N)CC2)cc1OC`, the figure is 2.69%.
As for `CCOC(=O)c1cccc(Nc2c(-c3ccccc3)c(=O)c2=O)c1`, the figure is -1.39%.
Take `Cc1cnc(C(=O)N2CCc3ccc(NC(=O)Cc4ccccc4F)cc3C2)cn1`: the activation is 1.39%.
As for `COc1cccc(NC(=O)c2sc3ncn(CC(=O)Nc4ccccc4OC)c(=O)c3c2C)c1`, the figure is 0.463%.
On to `COc1c(Cl)ccc(Cl)c1C(=O)Nc1cc(C)cc(C)c1`, for which the activation was 0.289%.
Regarding `O=C(Nc1nc2ccccc2[nH]1)c1cc(Cl)ccc1Cl`, the activation was -5.18%.
As to `O=c1c(Cl)c(-c2ccccc2)oc2ccccc12`, the activation is -1.04%.
In the case of `Cc1cnc(CNC(=O)c2ccc3cncc(-c4cc5ccccc5o4)c3n2)cn1`, the activation was -1.58%.
As for `C=CCN(c1ccc(C(=O)Nc2cc(C)cc(C)c2)cc1)S(C)(=O)=O`, the activation is -0.236%.
Consider `Cc1ccc(CN2CCOCC2)c(C)c1`, for which the activation is 0.704%.
`Cc1cccc(C)c1-n1c(=S)sc2c(=O)n(-c3cccc(Cl)c3)c(SCC#N)nc21`: the activation is 7.07% (active).
`O=C(NCCc1ccccc1)c1ccc2c(c1)NC(=O)C(CS(=O)(=O)Cc1cccc(F)c1)N2` (stereo unspecified): the activation was -0.907%.
Turning to `FC(F)(F)c1ccc(Cn2cnc3c(NCc4cccc(C(F)(F)F)c4)nc(Nc4ccc(N5CCOCC5)cc4)nc32)cc1`, the activation is 5.04% (active).
As for `CCCc1cc2c(=O)c(-c3ccc4c(c3)OCO4)coc2cc1O`, the activation is 0.792%.
For the compound `O=C(O)CC(NC(=O)c1ccccc1)c1ccc(F)cc1` (stereo unspecified), the activation is -0.457%.
In the case of `O=C(CN1C(=O)c2ccccc2C1=O)NC(c1ccccc1)c1ccc(Br)cc1` (stereo unspecified) it was 5.23% (active); in that of `COc1ccc2cc(C#N)c(SC)nc2c1`, 0.673%; in that of `Cc1ccc(C(=O)N/N=C\c2ccccc2O)cn1`, -0.843%.
In the case of `CCCCNc1nc2c(c(=O)[nH]c(=O)n2C)n1CC(O)COC(C)C` (stereo unspecified), the activation is 0.097%.
As for `O=C(Nc1nc2c(ccc3ccccc32)s1)c1cccc(Oc2ccccc2)c1`, the activation is 1.27%.
Take `COc1cccc(C(=O)Nc2ccc(N3CCCC3=O)cc2)c1`: the activation is -9.98%.
As for `COc1ccc(C2Nc3ccccc3C(=O)N2c2ccc(C)cc2)cc1COc1ccc(Cl)cc1` (stereo unspecified), the activation was 2.56%.
On to `Cc1ccc(C2(C)NC(=O)N(CC(=O)c3ccc(Br)s3)C2=O)cc1` (stereo unspecified), for which the activation is 1.11%.
Consider `CCOC(=O)c1c(NC(=O)C(C)Sc2nnc(CNC(=O)COc3ccccc3)n2-c2cccc(Cl)c2)sc2c1CCC2` (stereo unspecified), for which the activation was -0.72%.
Consider `COc1cc(/C=C2/C(=N)N3N=C(CC(C)C)SC3=NC2=O)ccc1OC(=O)c1ccc(F)cc1`, for which the activation is -0.0343%.
As for `CC(=O)N(CC(O)CO)c1c(I)c(C(=O)NCC(O)CO)c(I)c(C(=O)NCC(O)CO)c1I` (stereo unspecified), the figure is 0.874%.
For the compound `COc1cc2nc(-c3cccc(C(C)=O)c3)nc(Nc3ccc(N4CCOCC4)cc3)c2cc1OC`, the activation was 5.83% (active).
With `CCc1cccc(OCC(=O)Nc2ccc3c(c2)OCCO3)c1`, the activation is -1.18%.
